The text below walks through data of the supplement of paper PMC3334620.

Whole data set: some 33,000 sequences, median “E-score (-0.5 to 0.5)” near -0.035, cut for the highest 2% near 0.35. For the sample, the highest values were picked, then their nearest neighbours and some sequences at random.

This assay addresses T1, Pdr3 (UniProt P33200).
T1 sequence: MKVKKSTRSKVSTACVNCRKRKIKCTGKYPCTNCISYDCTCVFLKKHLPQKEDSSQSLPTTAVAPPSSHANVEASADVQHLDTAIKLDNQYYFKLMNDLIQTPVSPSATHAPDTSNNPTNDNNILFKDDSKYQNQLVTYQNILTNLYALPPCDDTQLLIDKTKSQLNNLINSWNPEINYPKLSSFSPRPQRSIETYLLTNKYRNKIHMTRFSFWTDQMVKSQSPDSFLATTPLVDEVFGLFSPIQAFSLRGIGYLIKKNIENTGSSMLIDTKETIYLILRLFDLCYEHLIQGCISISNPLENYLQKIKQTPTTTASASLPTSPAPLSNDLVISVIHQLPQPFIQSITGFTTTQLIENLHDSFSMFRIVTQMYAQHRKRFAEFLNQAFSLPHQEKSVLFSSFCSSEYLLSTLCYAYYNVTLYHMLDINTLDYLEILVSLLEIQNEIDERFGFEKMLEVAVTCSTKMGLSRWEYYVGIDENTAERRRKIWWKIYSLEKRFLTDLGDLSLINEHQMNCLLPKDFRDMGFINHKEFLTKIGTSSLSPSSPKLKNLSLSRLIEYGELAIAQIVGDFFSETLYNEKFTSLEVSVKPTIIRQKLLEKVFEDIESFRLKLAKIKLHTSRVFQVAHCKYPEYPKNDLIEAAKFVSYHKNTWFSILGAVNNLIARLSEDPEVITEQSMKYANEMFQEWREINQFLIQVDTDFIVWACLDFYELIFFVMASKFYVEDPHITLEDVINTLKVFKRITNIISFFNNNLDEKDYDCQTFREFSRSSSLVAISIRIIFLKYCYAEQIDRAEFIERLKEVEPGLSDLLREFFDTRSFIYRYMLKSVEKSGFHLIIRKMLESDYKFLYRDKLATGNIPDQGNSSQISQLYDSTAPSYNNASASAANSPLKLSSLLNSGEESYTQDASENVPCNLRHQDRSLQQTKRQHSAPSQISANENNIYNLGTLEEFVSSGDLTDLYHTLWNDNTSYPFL
As to the kind of experiment: PBM E-score (8-mer binding enrichment) (E-score (-0.5 to 0.5)); higher = stronger / more preferred TF binding. To be noted: protein concentration: 200 nM; construct: GST-full length. The method, then: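 Universal 'all 10-mer' protein binding microarrays (Agilent AMADID 015681) probed with GST-tagged S. cerevisiae TFs (full-length or DBD) made by in vitro transcription/translation (PURExpress), about 100-200 nM. Bound TF was detected with fluorescent anti-GST. Each ungapped 8-mer (which stands for itself and its reverse complement) is scored by the PBM enrichment score (E-score), a modified Wilcoxon-Mann-Whitney statistic from -0.5 to +0.5, computed with the Universal PBM Analysis Suite. Scale: above 0.35 generally sequence-specific binding.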
For the sequence CGTGCGGA, the “PBM E-score” value was 0.177.

ACTTTCCT: the “PBM E-score” value was -0.151.

Regarding TGTCGCAA, the “PBM E-score” value turned out to be -0.0293.

As to AGGGACAG, the “PBM E-score” value is -0.3.

For CACACGGA, the “PBM E-score” value is 0.304.

As to ACGGAAGT, the “PBM E-score” value came out at 0.393.

Take CTTCCGAC: the “PBM E-score” value is 0.267.

Take CACCCGGG: the “PBM E-score” value worked out at 0.398.

As to GCGGACCC, the “PBM E-score” value is 0.336.

As to AACCCGCA, the “PBM E-score” value was 0.18.

Take AGAGTATA: the “PBM E-score” value was -0.259.

Consider CCGCGCGG, for which the “PBM E-score” value is 0.473.

With CAGATCCC, the “PBM E-score” value worked out at 0.0667.

CCCGGAGC: the “PBM E-score” value amounted to 0.39.

In the case of ACCGGGCC, the “PBM E-score” value came to 0.25.

Turning to CTGCGGCA, the “PBM E-score” value stood at 0.0359.

Turning to CGGCGGAC, the “PBM E-score” value is 0.289.

For AAGAGATA, the “PBM E-score” value was -0.206.

Turning to CCGCCCGC, the “PBM E-score” value was determined as 0.241.

For GCTACGAC, the “PBM E-score” value was 0.0127.

As for CATGAGTA, the “PBM E-score” value is -0.168.

With CTCGTAGC, the “PBM E-score” value is -0.167.

Regarding CTCAGACC, the “PBM E-score” value worked out at -0.0888.

Consider TAGGGGAA, for which the “PBM E-score” value was -0.157.

Turning to CGCGGGAA, the “PBM E-score” value is 0.429.

ACCCGGAA: the “PBM E-score” value is 0.456.

Consider ACGCTGGG, for which the “PBM E-score” value stood at -0.0598.

CAGCCCGC: the “PBM E-score” value was 0.00736.

On to AAGCGATC, for which the “PBM E-score” value is 0.0113.

Turning to GGGGCGTA, the “PBM E-score” value was -0.114.

Regarding GGCTAACA, the “PBM E-score” value stood at -0.132.

For CCGGACTC, the “PBM E-score” value was 0.363.

Take CGGAACAG: the “PBM E-score” value worked out at 0.466.

Consider GGTGCGCA, for which the “PBM E-score” value is 0.191.

ATGTCTCA: the “PBM E-score” value was -0.0576.

For AGGCGGAG, the “PBM E-score” value turned out to be 0.174.

CGGAATAC: the “PBM E-score” value turned out to be 0.427.

Consider CAGGTGCA, for which the “PBM E-score” value was 0.0121.

On to AGAACTCA, for which the “PBM E-score” value is 0.00923.

Turning to GTGCAAAA, the “PBM E-score” value was -0.168.

For the sequence CCTCGGAC, the “PBM E-score” value was found to be 0.282.

Consider CAGAAACG, for which the “PBM E-score” value is 0.0256.

For the sequence CCGTCACG, the “PBM E-score” value was 0.238.

For AACCGCGT, the “PBM E-score” value stood at 0.141.

Take CTCTCGAA: the “PBM E-score” value amounted to -0.197.

In the case of CCGGGCCG, the “PBM E-score” value came out at 0.399.

For the sequence ATTCCCGG, the “PBM E-score” value is 0.393.

As to GGACCGGA, the “PBM E-score” value is 0.382.

In the case of CTAGGGAG, the “PBM E-score” value amounted to -0.205.

On to CCCCGCAG, for which the “PBM E-score” value was 0.225.

AGGCAGGG: the “PBM E-score” value is -0.153.

Turning to CCGGATAA, the “PBM E-score” value was 0.396.

Regarding GGGTTTGA, the “PBM E-score” value worked out at -0.0398.

Consider CCCGCTCG, for which the “PBM E-score” value stood at 0.133.

On to AACTTCCG, for which the “PBM E-score” value was determined as 0.388.

Consider CTGCGGAA, for which the “PBM E-score” value is 0.357.

On to AGGTTCCG, for which the “PBM E-score” value amounted to 0.478.

For AACGGATA, the “PBM E-score” value is 0.417.

On to AGATCACC, for which the “PBM E-score” value came to 0.0531.

For TCCACGAA, the “PBM E-score” value was -0.0449.

AAAATGAG: the “PBM E-score” value is -0.188.

Consider CCCGGACC, for which the “PBM E-score” value is 0.334.

Take ACGCCGGG: the “PBM E-score” value came to 0.251.

Turning to AGGAGGCA, the “PBM E-score” value is -0.127.

Regarding AACCGGGG, the “PBM E-score” value turned out to be 0.199.

Turning to CGTTAGAG, the “PBM E-score” value was found to be -0.0371.

For ACTTCCCA, the “PBM E-score” value turned out to be -0.0401.

Take GCCGGAGA: the “PBM E-score” value was 0.244.

Regarding CTAACGAA, the “PBM E-score” value amounted to -0.0337.

For AGTACTGG, the “PBM E-score” value came to -0.222.

Consider AACGGATT, for which the “PBM E-score” value turned out to be 0.334.

For GCAGGAAA, the “PBM E-score” value was -0.081.

For ATGTTCGC, the “PBM E-score” value was found to be -0.165.

For the sequence CGGGAACC, the “PBM E-score” value is 0.312.

For the sequence TATCGAGA, the “PBM E-score” value is -0.0727.

For the sequence CGTACGGA, the “PBM E-score” value was 0.281.

On to ATCAACGG, for which the “PBM E-score” value amounted to 0.247.

For GATACGAA, the “PBM E-score” value came to 0.033.

Consider CGTTCGGA, for which the “PBM E-score” value came out at 0.414.

Turning to TAGTCATA, the “PBM E-score” value was -0.247.

For the sequence CTTGGAGC, the “PBM E-score” value is -0.207.

For CGTTCCGA, the “PBM E-score” value amounted to 0.455.

With CAGGAAAA, the “PBM E-score” value is 0.0238.

In the case of ACGTGAGT, the “PBM E-score” value was -0.0439.

For the sequence ACTCCCCG, the “PBM E-score” value is 0.306.

As to GCGCGGCA, the “PBM E-score” value was 0.237.
